High-throughput results deposited in PubChem by National Center for Advancing Translational Sciences (NCATS).
Vaccinia Venus: inhibitors of vaccinia virus (Venus reporter) | Potency, µM (highest dose often 36.5 µM), inactives show at the top dose activity change, negative = inhibition, actives largely listed as inhibitors | Vaccinia virus Venus reporter expression, fluorescence | 330,000 compounds, 0.46% hits; calls by dose curve; tested in A549 cells; also: potency is read from the fitted curve at half-maximal effect; nearly all actives have a fitted effect of over 30% in size
Tb PYK inh: blocks Trypanosoma brucei pyruvate kinase; TbPYK enzyme, Kinase-Glo Plus ATP luminescence, 45 min; Potency, µM (highest dose often 76.8 µM), for the others: at the highest dose activity, negative = inhibition, actives largely listed as inhibitors; 410,000 compounds, 0.12% hits; also: potency is read from the fitted curve at half-maximal effect; nearly all actives have a fitted effect of over 50% in size
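In this concentration-response screen, enzyme-free wells defined baseline while DMSO plates tracked drift. Each reaction combined TbPYK, substrate, compound and 130 uM ADP for 45 min at room temperature. Kinase-Glo Plus luminescence gave the signal.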
LmPK inhibitor: blocks Leishmania mexicana pyruvate kinase activity; Q27686; purified LmPK, Kinase-Glo ATP luminescence, 1 h; Potency, µM (highest dose often 57.5 µM), without a hit: at the highest dose activity change, negative = inhibition, actives largely listed as inhibitors; 290,000 compounds, 0.37% hits; AID 1721; also: potency is read from the fitted curve at half-maximal effect
Target sequence (Q27686 whole entry, looked up): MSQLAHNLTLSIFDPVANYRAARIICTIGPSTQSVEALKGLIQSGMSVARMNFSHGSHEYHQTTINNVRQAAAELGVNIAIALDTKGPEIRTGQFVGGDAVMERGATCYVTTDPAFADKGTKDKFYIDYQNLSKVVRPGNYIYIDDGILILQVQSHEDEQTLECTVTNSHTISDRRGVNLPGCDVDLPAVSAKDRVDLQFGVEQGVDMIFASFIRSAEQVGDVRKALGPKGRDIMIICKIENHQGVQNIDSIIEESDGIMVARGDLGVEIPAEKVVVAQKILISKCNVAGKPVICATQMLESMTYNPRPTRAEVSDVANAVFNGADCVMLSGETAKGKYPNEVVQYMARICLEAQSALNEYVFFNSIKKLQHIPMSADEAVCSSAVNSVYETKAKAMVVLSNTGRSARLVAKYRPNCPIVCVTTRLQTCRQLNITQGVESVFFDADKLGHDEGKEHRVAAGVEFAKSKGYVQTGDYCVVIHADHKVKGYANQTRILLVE
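Purified LmPK (0.1 nM) with 0.5 mM PEP and 0.1 mM ADP in imidazole buffer pH 7.2 with MgCl2/KCl, 1 h at room temperature. ATP formed was read by luciferase luminescence and normalized to no-enzyme and uninhibited controls.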
HCMV inh: human cytomegalovirus inhibition | HFF cells, HCMV-luciferase reporter, 72 h; active compounds read low | activity change, negative = inhibition, % at 57.5 µM | 410,000 compounds, 4.5% hits; in the data active = activity change below about -60%; inconclusive = no clear call, values can overlap the other calls; inactive = above about -39%
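Compounds were evaluated in HFFs infected with an HCMV luciferase reporter virus (MOI 1 PFU/cell). Luciferase in lysates collected 72 h post infection served as the replication measure.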
VACV mCherry inh: vaccinia inhibition (mCherry reporter). 310,000 compounds, 0.63% hits. Potency, µM (series often up to 36.5 µM), for the others: at the top dose activity change, negative = inhibition, usual class: inhibitors. Vaccinia virus mCherry reporter infection, fluorescence; calls by dose curve; tested in A549 cells; also: potency is read from the fitted curve at half-maximal effect; nearly all actives have a fitted effect of over 35% in size
* hit, by the source's call; i = inactive; ? = inconclusive; nt = no result shown. In the library only some 5% were active in any assay of this set; here they are far more common. Unless noted, calls follow the shape of the dose curve; as a rule, active = well fitted curve in the direction sought with a large enough effect; inconclusive = small, poorly fitted or top-dose-only effect, or another doubt; inactive = no such curve, though single readings can be large; an effect the other way counts as inactive or inconclusive. % is scaled to controls: 0 for no effect and ±100 for the full control effect.

SMILES	Vaccinia Venus	Tb PYK inh	LmPK inhibitor	HCMV inh	VACV mCherry inh
O=Cc1cc2ccccc2nc1SCc1ccc(Cl)cc1	0%	-10%	1%	-82*	?
O=C1c2ccccc2NC(c2ccc(-c3ccccc3F)o2)N1O (stereo not given)	nt	4%	nt	-27	nt
CC(C)C(NC(=O)Cc1ccccc1)C(=O)N1CCN(c2cccc(Cl)c2)CC1 (stereo not given)	nt	-3%	nt	-101*	nt
Cc1ccc(C)c(NC(=O)COC(=O)c2cccc(S(=O)(=O)N3CCCCC3)c2)c1	-7%	-8%	nt	-15	-10%
COc1ccc(CC(=O)Nc2c(C(=O)N3CCN(c4ccccc4)CC3)oc3ccccc23)cc1OC	-1%	-1%	-1%	-25	-13%
CCc1ccc(-c2cc(C(F)(F)F)n3nc(C(=O)Nc4cnn(Cc5ccccc5C)c4)cc3n2)s1	nt	-6%	-4%	-34	nt
CC(C)c1ccc(CNc2ccc3c(c2)ncn3C)cc1	nt	1%	-2%	42	nt
CCCCC(O)(CCCC)C(=O)NN(C(=O)OCC)c1ccccc1	3%	3%	5%	-3	-13%
O=C1/C(=C/c2ccccc2Cl)SC(=S)N1CCC(=O)N1CCCCC1CCO (stereo not given)	nt	-2%	1%	-81*	nt
Cc1ccc(S(=O)(=O)N2CCC(C(=O)Nc3ccc(Oc4ccccc4)cc3)CC2)cc1	-3%	1%	nt	-33	-10%
O=c1[nH]c2ccccc2n1CCCSCCCn1c(=O)[nH]c2ccccc21	nt	-9%	3%	-66*	nt
Nc1c(Cl)ncnc1NCCO	-11%	5%	-3%	-19	i
Cc1ccc(CCNC(=O)c2ccc(Cn3c(=O)c4cccn4c4cccnc43)cc2)cc1	?	14%	nt	-60*	?
Cc1cccc(C)c1-n1c(C)cc(/C=N\Nc2ccc([N+](=O)[O-])cn2)c1C	?	-7%	-7%	?	nt
CCCCCCN1C[C@@H](n2cc(COC(=O)c3ccccc3)nn2)[C@H](O)C[C@@H]1c1ccccc1	-17%	-6%	nt	-103*	-10%
Cc1cc(C)c(NC(=O)c2cc(S(=O)(=O)NCCC3=CCCCC3)ccc2F)c(C)c1	-25%	0%	nt	-33	?
COc1ccc(/C=C2\SC(=S)N(CCCC(=O)N3CCCCC3CCO)C2=O)cc1 (stereo not given)	nt	4%	6%	-100*	nt
CCOc1ccc(-c2nn(-c3ccccc3)cc2C2NC(=O)NC(C)=C2C(=O)OC(C)C)cc1 (stereo not given)	-8%	-3%	nt	-67*	-10%
COc1cccc(NC(=S)N(CCCN2CCC(C)CC2)Cc2cccs2)c1	-6%	-2%	1%	26	-16%
